# From PubChem BioAssay AID1076 (NMMLSC, 2008)
# Active and inactive are the calls of the source.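 The calls were made as follows: active = cell event count below 40, meaning activity score above 60 where score is 100 minus count; inactive = the rest.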
# Assay: cytotoxicity in LNCaP prostate cells – cell-based, cell event count, single point, cytotoxicity control for prostate differentiation activator project, confirmation (AID 1076);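 also: counts scatter-gated live cells after medium removal discards detached dead cells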
# Details: LNCaP cell loss, flow cytometry event count, 4 d, stronger effect = lower value
SMILES,cell event count (at 100 µM),"cell event count (event count, at 10 µM)"
O=C(NCc1ccc(Cl)cc1)c1noc2c1CCCC2,311 (inactive),380
CCOC(=O)N1CCN(C(=O)Cc2ccc(-n3c(=O)[nH]c4ccccc4c3=O)cc2)CC1,302 (inactive),265
O=C(CCN1C(=O)COc2ccccc21)NCCCN1CCN(c2ccccc2F)CC1,186 (inactive),204
CCOc1ccc(NC(=O)COc2nsnc2N2CCCCC2)cc1,23 (active),63.5
Cc1ccc(C(=O)/C=C/Nc2cccc(O)c2)cc1,17 (inactive),74
Cc1ccccc1-c1nc(CN2CCC(C(=O)NCCCN3CCOCC3)CC2)c(C)o1,38 (inactive),126
COc1ccc(-c2cc(C(F)(F)F)nc(N3CCN(c4ccc(F)cc4)CC3)n2)cc1OC,184 (inactive),96
N#C/C(=C\c1ccc(O)c(O)c1)C(=O)NCCCc1ccccc1,38 (inactive),99
COc1ccc(CCNC(=O)C2CCCN(Cc3nc(-c4ccccc4C)oc3C)C2)cc1OC (centres undefined),12 (inactive),190
Cc1oc(-c2ccc(Cl)cc2)nc1CN1CCC(C(=O)NCCCN2CCOCC2)CC1,12 (inactive),119
CCOc1ccc2ccccc2c1C(=O)N1CCN(c2ccccc2)CC1,19 (inactive),79.5
Cc1oc(-c2ccc(Cl)cc2)nc1CN1CCC(C(=O)N2CCN(Cc3ccccc3)CC2)CC1,3 (inactive),224
Cn1c(=O)cc(OCC(=O)NCCCN2CCN(c3cccc(Cl)c3)CC2)c2ccccc21,10 (inactive),280
O=C(CN1CCC(n2nnc3cc(F)ccc32)CC1)Nc1ccc2c(c1)CCC2,210 (inactive),466
Cn1nc(-c2ccc(Cl)cc2)c2cc(C(=O)NCCN3CCOCC3)sc21,10 (inactive),136
O=C(NCCCN1CCN(c2cccc(Cl)c2)CC1)c1cccc(N2CCCC2=O)c1,222 (inactive),176
CCOc1ccccc1NC(=O)CCC(=O)O,239 (inactive),200
